Reference: PubChem BioAssay
Several values for one entry are separate records, joined by “and”; a condition that tells them apart may be missing. Equal entries are not always repeated. Activity calls are given as the source filed them.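 The calls were made as follows, unless noted: active = compounds whose cell count with miR-34 switched on is under 0.7 times the count with it off; inactive = the rest.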

Columns and labels:
[1] = test system: Aerobactin synthetase IucA (Klebsiella pneumoniae); test: IucA aerobactin synthetase inhibitors, biochemical, Tocris library, absorbance (AID 1345561; call rule not given here;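 also: 100% = enzyme without compound and 0% = no enzyme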); settings: purified IucA enzyme assay, absorbance (OD) read-out; stronger effect = lower value;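 tested at 8 µM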
[2] = sensitizers of A549 cells to miR-34 induction, primary screen, imaging, A549 dox-inducible miR-34, nuclei and caspase counts (AID 1347080); settings: A549 miR-34 inducible, Hoechst nuclei count, 48 h
[3] = viability rescue of complex I mutant cybrids, primary screen, cell-based, galactose medium, ATP luminescence (AID 1645843;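 active = z-score of at least 1.8 in each of two replicates, scored against plate mean and spread of sample wells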;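 also: positive z means more ATP and so rescue of galactose-driven cybrid death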); settings: complex I mutant cybrid cells, 72 h, stronger effect = higher value
[4] = stronger effect = lower value, cell number ratio, induced over uninduced
[5] = measured here: relative caspase fold change +Dox/-Dox
[6] = measured here: total cells with miR-34 induction, stronger effect = lower value
[7] = measured here: total cells without miR-34 induction

SMILES	remaining activity [1]	fold change [2, 4]	fold change [2, 5]	cell count [2, 6]	cell count [2, 7]	z-score [3]
Nc1ncnc2c1nc(Br)n2[C@@H]1O[C@@H]2COP(=O)(O)O[C@H]2[C@H]1O	114% (inactive)	0.96 (inactive)	0.834	8030	8360	-0.015 (inactive)
CC(C)Oc1ccc2c(=O)c3cc(C(=O)O)ccc3oc2c1	93.9% (inactive)	1.01 (inactive)	1.37 and 0.638	5920 and 8510	5860 and 8390	0.015 (inactive)
O=C(O)CCC/C=C\C[C@@H]1CO[C@H](C(F)(F)F)O[C@@H]1c1ccccc1O	111% (inactive)	0.924 (inactive)	0.777	7790	8430	0.14 (inactive)
Cc1ccc(NC(=O)C(C)C)cc1C1CCN(Cc2ccc(Oc3ccc(F)c(F)c3)cc2)CC1	107% (inactive)	1.03 (inactive)	0.737	1330	1290	-0.705 (inactive)
CN1CCN(C(=O)c2nc3ccc(Cl)cc3[nH]2)CC1	102% (inactive)	0.91 (inactive)	1.56	8900	9780	0.84 (inactive)
O=C(Nc1c(-c2cccs2)nc2ccccn12)c1ccc(Cl)cc1	108% (inactive)	0.889 (inactive)	0.893	8490	9560	1.35 (inactive)
COc1ccc(-n2[nH]c3c4c(ncc3c2=O)CCCCC4)cc1	115% (inactive)	0.906 (inactive)	1.8	8550	9440	2.12 (active)
c1ccc(COCCCc2cnc[nH]2)cc1	112% (inactive)	0.883 (inactive)	2.69	8520	9640	-0.18 (inactive)
C[C@]12CC[C@@H]3c4ccc(O)cc4C[C@@H](CCCCCCCCCS(=O)CCCC(F)(F)C(F)(F)F)C3[C@@H]1CC[C@@H]2O (some centres not stated)	117% (inactive)	0.929 (inactive)	0.852	6320	6800	0.9 (inactive)
O=C(NC1CCN(Cc2ccccc2)CC1)c1ccc(I)cc1	113% (inactive)	0.862 (inactive)	0.815	6720	7800	-0.755 (inactive)
c1ccc(C2NNCC2c2ccnc3ccccc23)nc1 (configuration not stated)	101% (inactive)	0.908 (inactive)	1.57	8690	9570	-0.15 (inactive)
O=C(/C=C/c1ccccc1)NC(NC(=S)Nc1ccc(Cl)cc1)C(Cl)(Cl)Cl (configuration not stated)	118% (inactive)	0.939 (inactive)	1.5	2530	2700	-0.74 (inactive)
CN(C)C(=O)C(=O)c1cn(C)c2cc(Cl)c(C(=O)N3CCC(Cc4ccc(F)cc4)CC3)cc12	118% (inactive)	1.09 (inactive)	0.88	4920	4530	-0.96 (inactive)
C[C@H]([C@@H](O)c1ccc(O)cc1)N1CCC(Cc2ccccc2)CC1 (racemic)	93.2% (inactive)	0.927 (inactive)	0.793	8080	8720	-1.02 (inactive)
C[C@@H](NCc1cc(Br)cc2[nH]c(=O)c(=O)[nH]c12)P(=O)(O)O	104% (inactive)	0.887 (inactive)	1.3	8900	10000	-0.07 (inactive)
NC(C(=O)O)c1ccc(C(=O)O)c(C(=O)O)c1 (configuration not stated)	109% (inactive)	0.922 (inactive)	0.667	8080	8760	0.13 (inactive)
O=C(O)CC/C=C\C[C@@H]1CO[C@H](c2ccccc2Cl)O[C@@H]1c1ccccc1O	75.4% (inactive)	0.977 (inactive)	0.805	8270	8470	6.17 (active)
CCOC(=O)NC[C@H](Cc1ccc(OCCc2nc(-c3ccccc3)oc2C)cc1)N/C(C)=C\C(=O)c1ccc(C(F)(F)F)cc1	105% (inactive)	1.05 (inactive)	1.05	5130	4910	-0.305 (inactive)
Oc1ccc(-c2nc3cc(O)cc(Br)c3o2)cc1	98.9% (inactive)	0.904 (inactive)	1.67	8500	9400	0.775 (inactive)

SMILES	remaining activity [1]	fold change [2, 4]	fold change [2, 5]	cell count [2, 6]	cell count [2, 7]	z-score [3]
O=C(O)COc1ccc(OCCNC[C@@H](O)COc2ccccc2)cc1	89.3% (inactive)	0.984 (inactive)	1.02	8850	8990	0.955 (inactive)
CC(=O)c1ccc2c(c1)[C@@H]1C=CC[C@@H]1[C@H](c1cc3c(cc1Br)OCO3)N2	128% (inactive)	1.21 (inactive) and 1.03 (inactive)	0.332 and 1.3	2540 and 1820	2100 and 1760	-0.965 (inactive)
COc1cc(Br)c(S(=O)(=O)Nc2ccc(Cl)c(O[C@@H]3CCN(C)C3)c2)cc1OC	112% (inactive)	0.925 (inactive)	1.74	5240	5660	-0.645 (inactive)
COC(=O)C(Cc1ccc(OCCn2c(=O)sc3cc(C(=O)c4ccccc4)ccc32)cc1)C(=O)OC	104% (inactive)	0.909 (inactive)	1.26	8190	9020	-0.89 (inactive)
N[C@@H](CSS(=O)(=O)O)C(=O)O	94.5% (inactive)	0.893 (inactive)	0.93	8240	9220	-0.57 (inactive)
Cc1nnc(-c2ccc3occ(-c4ccc(S(C)=O)cc4)c3c2)o1 (configuration not stated)	113% (inactive)	0.855 (inactive)	1.35	4510	5270	-0.44 (inactive)
COC(=O)C1=C(C)NC(C)=C(C(=O)OCCSc2ccccc2)C1C (configuration not stated)	91.1% (inactive)	0.923 (inactive) and 0.85 (inactive)	0.923 and 0.966	2710 and 6700	2930 and 7880	-0.87 (inactive)
CCCN(C/C=C/I)C1CCc2cccc(O)c2C1 (configuration not stated)	123% (inactive)	0.893 (inactive)	1.14	8040	9000	-0.945 (inactive)
C=C1C(=O)O[C@@H]2/C=C(\C)CC/C=C(\C)CC[C@@H]12	118% (inactive)	1.04 (inactive)	1.29	8100	7810	-0.605 (inactive)
Cc1nc2c(O)cccc2c(=O)[nH]1	117% (inactive)	0.957 (inactive)	0.648	9130	9530	-0.215 (inactive)
CCCCn1c(=O)c2[nH]c(C34CC5CC(CC3C5)C4)nc2n(CCCO)c1=O	106% (inactive)	1.02 (inactive)	1.81	5180	5060	0.41 (inactive)
Clc1cccc2c1CN(C1=NCCN1)C2	99.4% (inactive)	0.914 (inactive)	0.792	9080	9940	-0.085 (inactive)
N[C@@H](C(=O)O)[C@@H](OCc1ccccc1)C(=O)O (racemic)	110% (inactive)	0.921 (inactive)	1.02	8010	8700	0.315 (inactive)
COc1ccc(-c2nc(-c3ccc(-c4cccc(Cl)c4)o3)[nH]c2-c2ccc(OC)cc2)cc1	125% (inactive)	0.932 (inactive) and 1.97 (inactive)	1.76 and 0.641	4720 and 2100	5060 and 1060	-0.15 (inactive)
C1CC[C@H]2[N]=[Pt]=[N][C@@H]2C1.O=C(O)C(=O)O	86.1% (inactive)	0.928 (inactive)	1.09	4040	4350	3.04 (active)
Nc1nnc(Sc2ncc([N+](=O)[O-])s2)s1	119% (inactive)	0.911 (inactive)	4.18	3000	3290	-1.04 (inactive)
O=S(c1ccccc1)c1ccc2nnnn2n1 (configuration not stated)	106% (inactive)	1.59 (inactive)	0.481	3220	2020	-0.805 (inactive)
O=C(Nc1ccc(C(F)(F)F)cn1)N1CCN(c2ncccc2C(F)(F)F)CC1	86.8% (inactive)	0.952 (inactive)	1.39	6230	6540	-0.475 (inactive)
